Reference: the OligoGym collection

Each sequence was assayed against CEACAM7 (assay: pooled miR-30 sensor sort-seq; sequence = guide strand). Conditions: shRNA.
TATCCTATAATTCGATAGTTGG showed a sensor-assay potency score (higher = more potent) of -0.535. With TTCTTTTATAACGTGTAGGGTA the sensor-assay potency score (higher = more potent) was -0.399. AACTCTAACAGGGACCACCGTG was tested, and the sensor-assay potency score (higher = more potent) was -1.13. In the case of TATCTTTGTTCTCCACCGGATT, the sensor-assay potency score (higher = more potent) is reported as -1.29. ATATCTTTGTTCTCCACCGGAT gave a sensor-assay potency score (higher = more potent) of -0.501. In the case of ATATCCTATAATTCGATAGTTG, the sensor-assay potency score (higher = more potent) is reported as -1.04. TTCATTCACAAGATTTTCTTTT gave a sensor-assay potency score (higher = more potent) of -0.349. TAAAACCACAATATCTTTGTTC gave a sensor-assay potency score (higher = more potent) of 0.0103. In the case of AATCATGATGCTGACAGCGGTC, the sensor-assay potency score (higher = more potent) is reported as -0.463. AATATCTTTGTTCTCCACCGGA gave a sensor-assay potency score (higher = more potent) of -0.351. With TATATTGTCTCTCGACCGTTGT the sensor-assay potency score (higher = more potent) was -0.124. TTGTCTCTCGACCGTTGTGTGC showed a sensor-assay potency score (higher = more potent) of -1.35. Work on TAGAATTGTCTGGTTACTTCTT yielded a sensor-assay potency score (higher = more potent) of -0.107.

The sequences below were run against CELA2A in the same assay as above. Conditions: shRNA.
TACCACTTGCCATTGGAGCTGT gave a sensor-assay potency score (higher = more potent) of 0.0148. For TTGGTTGGAGTTCCAGTCCTTG, the sensor-assay potency score (higher = more potent) was -0.732. TGTGGTAGTAGTTGCAGCCGAG was tested, and the sensor-assay potency score (higher = more potent) was -0.0375. TAGTAGTTGCAGCCGAGGCGAG gave a sensor-assay potency score (higher = more potent) of -1.3. In the case of TTGTGGTAGTAGTTGCAGCCGA, the sensor-assay potency score (higher = more potent) is reported as -0.632. ATGTAATTGGAGACCCGCGTGA showed a sensor-assay potency score (higher = more potent) of -0.77. AATCTTAGAGACACTGACTGCC showed a sensor-assay potency score (higher = more potent) of 0.508. Work on TTGCAGCTGGAGATCACGCCAT yielded a sensor-assay potency score (higher = more potent) of -0.881. ATACTGGTTTTCACGCTGCTGC showed a sensor-assay potency score (higher = more potent) of -1.06. For TTCTTCACCGCCAACCACCCTA, the sensor-assay potency score (higher = more potent) was -0.855. TTATATTATTTTCCTTCTGTGA gave a sensor-assay potency score (higher = more potent) of -1.25. Sequence TCTTAGAGACACTGACTGCCAG has a sensor-assay potency score (higher = more potent) of -0.61.

Each sequence was assayed against CENPE in the same assay as above. Conditions: shRNA.
TTGAGTGTCTCCTCTACTCTTC was tested, and the sensor-assay potency score (higher = more potent) was -0.033. TTGAGAGTCTATGTATTCCTGT gave a sensor-assay potency score (higher = more potent) of 0.505. TTTATTTTTGTAACATAGCTTA gave a sensor-assay potency score (higher = more potent) of -0.197. For TTGGAGTTCATTTTTCTCCTGT, the sensor-assay potency score (higher = more potent) was 0.691. Sequence TATAGTACCATTGTAGCCTTGT has a sensor-assay potency score (higher = more potent) of 0.768. TTGACATCTTTTTTTAACGTAA was tested, and the sensor-assay potency score (higher = more potent) was -0.388. TTGTGTGGTAGGATTAACCTGG was tested, and the sensor-assay potency score (higher = more potent) was 0.117. Sequence TTTATCAACAGTTTCTTTGTGT has a sensor-assay potency score (higher = more potent) of 1.24. Sequence TATTTCACACATTTTCTCCTGA has a sensor-assay potency score (higher = more potent) of 0.76. Work on TTGTCTTGTATCTCTTTCCTCA yielded a sensor-assay potency score (higher = more potent) of 0.236. For TTGAAGAACTTCTTGCAGCCTC, the sensor-assay potency score (higher = more potent) was 0.172. Work on TTTATCAATAGTTTCTTGGTGC yielded a sensor-assay potency score (higher = more potent) of 0.371. TTGAGTATCTATATTCATGTTA was tested, and the sensor-assay potency score (higher = more potent) was 0.243. Sequence TTAGTTGCATCTCTTGATCTTT has a sensor-assay potency score (higher = more potent) of 0.409. TTTGTCAATAGTTTCCTGCTGC was tested, and the sensor-assay potency score (higher = more potent) was 0.514.
